Reference: PubChem BioAssay (Tox21)
Records with an inconclusive call do not appear. A number with no mark means an inactive call. Unless noted, calls come from the whole dose curve.

System: not listed separately
Assay: qHTS assay to identify small molecule agonists or antagonists of the thyroid stimulating hormone receptor (TSHR) signaling pathway - wild type cell line counter screen (AID 1259384)
Details: HEK293 wild type, cAMP HTRF counter-screen, stronger effect = higher value; series mostly up to 92.4 µM; cAMP activity change: at the top concentration
In short: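 Counter screen in untransfected Hek293: compounds (15-point titration, triplicate) plus phosphodiesterase inhibitor Ro20-1724 added after 18 h plating; 30 min RT. Intracellular cAMP via competitive d2/cryptate immunoassay, 1 h incubation.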
% is set by controls: 0 for no effect and ±100 for the full control effect.

Compound | cAMP activity change
O=S(=O)(O)CCN1CCN(CCO)CC1 | 3.86%
CC(COC(C)(C)C)OCCCO (configuration not stated) | 1.25%
O=Cc1ccc(Cl)c(Cl)c1 | -1.55%
CC(C)=CCOC(=O)c1ccccc1 | 0.0078%
CCC(C=O)CC | -1.18%
Nc1nnc(-c2cccc(Cl)c2Cl)c(N)n1 | 6.53% [at 42.5 µM]
COc1cc(C(=S)N2CCOCC2)cc(OC)c1OC | 4.1% [at 42.5 µM]
Cc1ccsc1/C=C/C1=NCCCN1C | -6.82% [at 42.5 µM]
OCCCCC(O)CO (configuration not stated) | 6.12%
NNc1nnc(NN)c2ccccc12 | 2.33% [at 42.5 µM]
CC(CN)CC(C)(C)CCN (configuration not stated) | 1.25% [at 240 µM]
CCCCCCCCCCCCCC | -0.502%
O=P(O)(O)OP(=O)(O)O | 6.19%
CC(=O)CCCCn1c(=O)c2c(ncn2C)n(C)c1=O | 1.08% [at 42.5 µM]
CC(=O)N[C@@H](CCC(=O)O)C(=O)O | 2.47% [at 42.5 µM]
Cc1ccccc1OCC(O)CO (configuration not stated) | 5.44% [at 42.5 µM]
C=C1CC/C=C(\C)CC[C@@H]2[C@@H]1CC2(C)C | -2.46%
c1ccc2c(c1)ccc1c3ccccc3ccc21 | -0.874% [at 42.5 µM]
COCCOCCOCCOCCOCCO | -0.343%
O=C1CC(c2ccc(Cl)cc2)CC(=O)N1 | -11.2% [at 42.5 µM]

Molecular target: Thyrotropin receptor (Homo sapiens) (UniProt P16473)
Sequence (P16473 whole entry, looked up): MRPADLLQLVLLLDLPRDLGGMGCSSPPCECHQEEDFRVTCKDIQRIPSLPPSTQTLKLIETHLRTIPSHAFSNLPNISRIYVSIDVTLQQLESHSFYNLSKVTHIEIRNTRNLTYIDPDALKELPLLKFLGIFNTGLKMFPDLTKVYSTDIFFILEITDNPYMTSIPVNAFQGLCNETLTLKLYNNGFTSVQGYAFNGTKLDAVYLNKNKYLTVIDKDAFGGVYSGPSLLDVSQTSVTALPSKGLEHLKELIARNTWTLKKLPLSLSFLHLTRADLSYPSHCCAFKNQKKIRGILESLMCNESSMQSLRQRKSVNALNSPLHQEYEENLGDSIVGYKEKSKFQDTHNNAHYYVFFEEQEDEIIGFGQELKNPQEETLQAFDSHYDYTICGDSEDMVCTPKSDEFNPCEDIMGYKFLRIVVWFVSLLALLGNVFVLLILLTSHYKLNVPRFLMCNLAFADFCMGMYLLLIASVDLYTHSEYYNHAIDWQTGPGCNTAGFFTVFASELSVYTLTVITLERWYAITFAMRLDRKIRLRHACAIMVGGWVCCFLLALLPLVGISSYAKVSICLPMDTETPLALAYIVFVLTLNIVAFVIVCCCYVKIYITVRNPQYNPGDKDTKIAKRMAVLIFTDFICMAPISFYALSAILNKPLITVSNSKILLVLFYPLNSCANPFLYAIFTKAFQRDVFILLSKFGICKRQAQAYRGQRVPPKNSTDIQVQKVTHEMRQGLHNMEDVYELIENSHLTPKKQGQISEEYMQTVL
Assay: qHTS assay to identify small molecule antagonists of the thyroid stimulating hormone receptor (TSHR) signaling pathway (AID 1259385); note: nearly all actives have a fitted effect of over 20% in size
Details: TSHR-HEK293 cAMP HTRF, TSH-stimulated antagonist mode; series mostly up to 92.4 µM; activity change, negative = inhibition: at the top concentration
In short: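 Antagonist mode: compound-treated TSHR-expressing HEK293 cells were stimulated with 1.5 ng/mL TSH (final) in presence of Ro20-1724 for 30 min at RT. HTRF cAMP detection after 1 h; each compound tested at 15 concentrations, triplicate.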

Compound | activity change, negative = inhibition
CCOC(=O)CC(=O)c1ccccc1 | -1.18%
O=S(=O)(O)CCN1CCN(CCO)CC1 | -0.2%
CC(COC(C)(C)C)OCCCO (configuration not stated) | 0.635%
O=C(O)c1ccc(Cl)cc1Cl | -11.5%
CC(C)N(c1ccccc1)C(C)C | 2.36%
O=Cc1ccc(Cl)c(Cl)c1 | -2.01%
CC(C)=CCOC(=O)c1ccccc1 | -1.92%
CCC(C=O)CC | 1.16%
CC(N)C(=O)OC(C)(C)Cc1ccc(Cl)cc1 (configuration not stated) | -9.18% [at 42.5 µM]
Nc1nnc(-c2cccc(Cl)c2Cl)c(N)n1 | 4.02% [at 42.5 µM]
CC1(C)S[C@@H]2[C@H](N=CN3CCCCCC3)C(=O)N2[C@H]1C(=O)O | 0.193% [at 42.5 µM]
CCCC/C=C\CCCCCCCCCC=O | -1.07%
COc1cc(C(=S)N2CCOCC2)cc(OC)c1OC | -1.38% [at 42.5 µM]
OCCCCC(O)CO (configuration not stated) | 0.186%
NNc1nnc(NN)c2ccccc12 | 0.432% [at 42.5 µM]
CC(CN)CC(C)(C)CCN (configuration not stated) | 1.48% [at 240 µM]
CCCCCCCCCCCCCC | 3.23%
CC(=O)CCCCn1c(=O)c2c(ncn2C)n(C)c1=O | -1.53% [at 42.5 µM]
CC(=O)N[C@@H](CCC(=O)O)C(=O)O | 1.54% [at 42.5 µM]
Cc1ccccc1OCC(O)CO (configuration not stated) | 1.65% [at 42.5 µM]
C=C1CC/C=C(\C)CC[C@@H]2[C@@H]1CC2(C)C | -1.68%
CN(C)c1ccc(C=O)cc1 | 0.262%
c1ccc2c(c1)ccc1c3ccccc3ccc21 | 1.04% [at 42.5 µM]
COCCOCCOCCOCCOCCO | 1.48%
O=C1CC(c2ccc(Cl)cc2)CC(=O)N1 | 0.129% [at 42.5 µM]
O=C1CCCC(=O)O1 | 2.72%

System: not listed separately
Assay: qHTS assay to identify small molecule agonists of the estrogen receptor alpha (ER-alpha) signaling pathway in the presence of an antagonist - cell viability counter screen (AID 1259386; active = well fitted cell-killing curve with a large enough effect in the repeat runs;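 note: cells exposed to compounds for 22 h at 37 °C before the viability read; nearly all actives have a fitted effect of over 30% in size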)
Details: VM7Luc4E2 viability, CellTiter-Fluor fluorescence, 22 h; series mostly up to 92.4 µM; activity change, negative = cytotoxicity: at the top concentration
In short: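 VM7Luc4E2, stripped-serum pre-culture 5 d; 24hr plating; +ICI-182,780 10.0nM final; cpds 15 conc, 22hr, 37C/5% CO2; CellTiter-Fluor added at 21hr, fluorescence 1hr later.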

Compound | activity change, negative = cytotoxicity
CCOC(=O)CC(=O)c1ccccc1 | 0.656%
CC(COC(C)(C)C)OCCCO (configuration not stated) | -2.5%
CC(C)CCCCOC(=O)c1ccccc1C(=O)OCCCCC(C)C | 2.24%
COc1ccc(-c2cc(=O)c3c(O)cc(O[C@@H]4O[C@H](CO[C@@H]5O[C@@H](C)[C@H](O)[C@@H](O)[C@H]5O)[C@@H](O)[C@H](O)[C@H]4O)cc3o2)cc1O | -1.13% [at 42.5 µM]
CC(C)N(c1ccccc1)C(C)C | 1.86%
CC(C)=CCOC(=O)c1ccccc1 | 0.411%
CCC(C=O)CC | 3.37%
Nc1nnc(-c2cccc(Cl)c2Cl)c(N)n1 | 0.36% [at 42.5 µM]
C#CC(C)N(C)C(=O)Nc1ccc(Cl)cc1 (configuration not stated) | -7.28%
CCCC/C=C\CCCCCCCCCC=O | 0.0306%
C[C@@H](Oc1ccc(CNC(=O)c2cccnc2Oc2ccc3c(c2)OCO3)c(F)c1)C(=O)O | -0.426%
COc1cc(C(=S)N2CCOCC2)cc(OC)c1OC | 2.64% [at 42.5 µM]
Cc1ccsc1/C=C/C1=NCCCN1C | -3.19% [at 42.5 µM]
OCCCCC(O)CO (configuration not stated) | 0.256%
NNc1nnc(NN)c2ccccc12 | 1.71% [at 42.5 µM]
CCCCCCCCCCCCCC | 0.819%
O=P(O)(O)OP(=O)(O)O | -0.153%
CC(=O)CCCCn1c(=O)c2c(ncn2C)n(C)c1=O | 0.38% [at 42.5 µM]
Cc1ccccc1OCC(O)CO (configuration not stated) | 1.95% [at 42.5 µM]
CCCOC(OCCC)OCCC | 4.59%
c1ccc2c(c1)ccc1c3ccccc3ccc21 | -4.66% [at 42.5 µM]
COCCOCCOCCOCCOCCO | 0.104%
O=C1CCCC(=O)O1 | -0.93%
CC(=O)Nc1ccc(S(=O)(=O)Cl)cc1 | -4.71%
CCCCN | 1.31% [at 42.5 µM]

Molecular target: Progesterone receptor (Homo sapiens) (UniProt P06401)
Sequence (P06401 whole entry, looked up): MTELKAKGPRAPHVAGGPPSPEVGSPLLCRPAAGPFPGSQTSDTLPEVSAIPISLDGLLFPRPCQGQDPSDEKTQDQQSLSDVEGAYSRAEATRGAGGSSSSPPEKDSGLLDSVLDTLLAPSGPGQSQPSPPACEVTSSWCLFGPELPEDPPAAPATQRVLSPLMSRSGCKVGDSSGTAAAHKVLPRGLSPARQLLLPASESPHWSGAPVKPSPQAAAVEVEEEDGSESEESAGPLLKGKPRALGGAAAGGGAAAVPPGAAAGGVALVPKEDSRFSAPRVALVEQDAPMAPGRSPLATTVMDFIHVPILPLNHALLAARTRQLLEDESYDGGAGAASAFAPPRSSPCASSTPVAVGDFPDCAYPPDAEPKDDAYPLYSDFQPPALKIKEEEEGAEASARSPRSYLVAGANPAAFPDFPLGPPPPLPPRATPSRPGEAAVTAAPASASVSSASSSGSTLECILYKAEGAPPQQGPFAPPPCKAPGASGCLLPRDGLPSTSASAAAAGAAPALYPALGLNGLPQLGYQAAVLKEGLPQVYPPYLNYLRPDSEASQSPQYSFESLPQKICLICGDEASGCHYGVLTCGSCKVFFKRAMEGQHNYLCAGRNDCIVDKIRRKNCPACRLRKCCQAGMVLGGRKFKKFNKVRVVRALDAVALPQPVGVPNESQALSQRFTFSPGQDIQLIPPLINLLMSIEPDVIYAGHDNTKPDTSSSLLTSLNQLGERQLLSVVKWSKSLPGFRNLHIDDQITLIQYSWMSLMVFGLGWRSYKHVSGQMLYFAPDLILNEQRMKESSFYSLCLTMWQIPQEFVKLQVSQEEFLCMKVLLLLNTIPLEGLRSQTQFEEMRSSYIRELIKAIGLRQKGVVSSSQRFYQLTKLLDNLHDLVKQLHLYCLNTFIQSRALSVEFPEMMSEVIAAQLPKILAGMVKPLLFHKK
Assay: qHTS assay to identify small molecule agonists of the progesterone receptor (PR) signaling pathway (AID 1346784); note: nearly all actives have a fitted effect of over 30% in size
Details: PR-UAS-bla HEK293T, beta-lactamase FRET ratio, 16 h; series mostly up to 92.4 µM; activation: at the top concentration
In short: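 Reporter assay, GripTite PR-UAS-bla HEK 293T cells: 16 hr exposure to DMSO-dissolved compounds at 37C, 5% CO2, in steroid-depleted (2% charcoal-stripped FBS) medium; beta-lactamase measured by FRET fluorescence.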

Compound | activation
CCOC(=O)CC(=O)c1ccccc1 | -0.117%
O=S(=O)(O)CCN1CCN(CCO)CC1 | -0.102%
O=C(O)c1ccc(Cl)cc1Cl | 1.88%
CC(C)CCCCOC(=O)c1ccccc1C(=O)OCCCCC(C)C | 4.59%
COc1ccc(-c2cc(=O)c3c(O)cc(O[C@@H]4O[C@H](CO[C@@H]5O[C@@H](C)[C@H](O)[C@@H](O)[C@H]5O)[C@@H](O)[C@H](O)[C@H]4O)cc3o2)cc1O | -1.51% [at 42.5 µM]
CC(C)N(c1ccccc1)C(C)C | 1.51%
O=Cc1ccc(Cl)c(Cl)c1 | 0.985%
CC(C)=CCOC(=O)c1ccccc1 | -0.106%
CC(N)C(=O)OC(C)(C)Cc1ccc(Cl)cc1 (configuration not stated) | -5.35% [at 42.5 µM]
Nc1nnc(-c2cccc(Cl)c2Cl)c(N)n1 | 2.1% [at 42.5 µM]
CC1(C)S[C@@H]2[C@H](N=CN3CCCCCC3)C(=O)N2[C@H]1C(=O)O | 0.2% [at 42.5 µM]
C#CC(C)N(C)C(=O)Nc1ccc(Cl)cc1 (configuration not stated) | -1.5%
O=S(=O)(O)c1cc(O)c2ccc(Nc3ccccc3)cc2c1 | 1.32%
C[C@@H](Oc1ccc(CNC(=O)c2cccnc2Oc2ccc3c(c2)OCO3)c(F)c1)C(=O)O | -0.495%
COc1cc(C(=S)N2CCOCC2)cc(OC)c1OC | 0.424% [at 42.5 µM]
Cc1ccsc1/C=C/C1=NCCCN1C | -1.29% [at 42.5 µM]

Compound | activation
OCCCCC(O)CO (configuration not stated) | -1.36%
CC(CN)CC(C)(C)CCN (configuration not stated) | -3.42% [at 240 µM]
CCCCCCCCCCCCCC | -1.22%
O=P(O)(O)OP(=O)(O)O | 3.49%
CC(=O)CCCCn1c(=O)c2c(ncn2C)n(C)c1=O | -0.164% [at 42.5 µM]
CC(=O)N[C@@H](CCC(=O)O)C(=O)O | -0.0408% [at 42.5 µM]
Cc1ccccc1OCC(O)CO (configuration not stated) | 0.0051% [at 42.5 µM]
CCCOC(OCCC)OCCC | 0.614%
CN(C)c1ccc(C=O)cc1 | 0.436%
NCCS | -1.72% [at 42.5 µM]
COCCOCCOCCOCCOCCO | 1.63%
O=C1CC(c2ccc(Cl)cc2)CC(=O)N1 | 1.14% [at 42.5 µM]
O=C1CCCC(=O)O1 | 0.184%
CC(=O)Nc1ccc(S(=O)(=O)Cl)cc1 | 0.0853%
CCCCN | -2.83% [at 42.5 µM]
